Compound activity deposited in PubChem BioAssay by National Center for Advancing Translational Sciences (NCATS).
DT40 TDP1 CPT – DT40-hTDP1 cell growth loss with CPT; Potency, µM (doses to about 46.2 µM), actives largely listed as inhibitors; 12% of 420,000 active; chicken DT40 Tdp1-/-;hTDP1 cells + 20 nM CPT, ATP luminescence, 48 h; also: nearly all actives have a fitted effect of over 55% in size
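Chicken DT40 Tdp1-/- cells stably complemented with human TDP1 were seeded at 400 cells/well in medium containing 20 nM camptothecin, exposed to pin-transferred compounds, and grown at 37 °C for at least 48 hr. Viability was read as ATP luminescence.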
HT1080NT lethal – kills 2HG-producing HT-1080-NT fibrosarcoma cells | Potency, µM (doses to about 46.1 µM), hits mostly cytotoxic | HT-1080-NT fibrosarcoma viability, CellTiter-Glo ATP luminescence, 48 h | 1.6% of 360,000 active;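 also: NT is the 2HG producing partner of a matched IDH1 knockdown line; nearly all actives have a fitted effect of over 55% in size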
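Toxicity toward the 2HG-producing NT line was scored as %Activity, normalised to DMSO and no-cell wells, from CellTiter-Glo luminescence after 48 hours' treatment.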
KB-3-1 tox – kills parental KB-3-1 adenocarcinoma cells; Potency, µM (highest dose often 46.1 µM), usual class: cytotoxic; KB-3-1 viability, CellTiter-Glo ATP luminescence, 72 h; 1.4% of 400,000 active; AID 1347075; also: nearly all actives have a fitted effect of over 60% in size
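KB-3-1 cells, DMEM (no phenol red) + 10% FBS; compound by pin transfer, 72 h, 37 °C. Readout: CellTiter-Glo luminescence after 10 min. Data normalized, curve-fitted.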
KB-V1 cytotox – KB-V1 MDR subline cytotoxicity. KB-V1 MDR cells viability, CellTiter-Glo, 72 h. Potency, µM (top dose mostly 46.1 µM), actives largely listed as cytotoxic. 3.4% of 400,000 active. AID 1347076; also: nearly all actives have a fitted effect of over 60% in size
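qHTS viability screen in drug-selected KB-V1 MDR cells: 72 h compound treatment at 37 degrees C, ATP luminescence end point.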
TDP1 cell noCPT – qHTS for Inhibitors of human tyrosyl-DNA phosphodiesterase 1 (TDP1): qHTS in cells in absence of CPT; Potency, µM (series often up to 46.2 µM), most hits filed as inhibitors; AID 686978, 2013; 15% of 420,000 active; DT40 Tdp1-/- hTDP1 cells, no CPT, ATP luminescence, 48 h; also: nearly all actives have a fitted effect of over 55% in size
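Chicken DT40 Tdp1-/- cells stably complemented with human TDP1 were seeded at 400 cells/well with DMSO in place of 20 nM camptothecin. After compound pinning, cells grew at least 48 hr at 37 °C; viability read by CellTiter-Glo luminescence.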
HT1080 IDH1KD tx – kills HT-1080 cells with IDH1 knockdown. AID 686971. Potency, µM (doses to about 46.1 µM), hits mostly cytotoxic. 2% of 360,000 active. HT-1080 IDH1 knockdown viability, ATP luminescence, 48 h
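Knockdown cells (IDH1KD HT-1080) received compounds 2 h after plating at 750 cells/well and were kept 48 h at 37 °C in 5% FBS RPMI. A CellTiter-Glo luminescence read gave % activity for curve fitting.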
A number is an active result; – = inactive; ? = inconclusive; · = not tested or not shown; ! = a repeat was not active; [ ] = remark or other dose. Sampled rows, rich in hits. Any-hit rate of the full collection: about 19%. Calls follow the shape of the dose curve; as a rule, active = well fitted curve in the direction sought with a large enough effect; inconclusive = small, poorly fitted or top-dose-only effect, or another doubt; inactive = no such curve, though single readings can be large; an effect the other way counts as inactive or inconclusive.

SMILES	DT40 TDP1 CPT	HT1080NT lethal	KB-3-1 tox	KB-V1 cytotox	TDP1 cell noCPT	HT1080 IDH1KD tx
CCCN1CNc2c(c(=O)[nH]c(=S)n2CCC(C)C)C1	–	–	·	·	?	–
CCn1c(/C=C2\C(=O)Nc3ccccc32)nc2ccccc2c1=O	?	–	–	–	16.4µM	–
CCCCCCC(=O)Nc1nc(C)c(-c2csc(Nc3ccc(Cl)cc3)n2)s1	2.3µM	21µM	?	–	4.6µM	?
CC(C)C(=O)NC(=S)Nc1ccc(S(=O)(=O)N(C)Cc2ccccc2)cc1	?	?	?	?	18µM	21µM
CCc1nc2ccc(C(=O)N(C)CCN(C)C)cn2c1N(CC)C(=O)NCCc1ccccc1	–	–	–	–	–	–
CCOC(=O)C1CCN(C(=O)COC(=O)CN(C)S(=O)(=O)c2ccc(NC(C)=O)cc2)CC1	–	–	–	–	–	–
CCc1nc2ccc(C(=O)NCc3ccc(OC)cc3)cn2c1N(CC)CCN(C)C	–	–	–	–	–	–
O=Cc1cccnc1SCc1ccccc1	2.3µM	?	?	15µM	1.5µM	?
CCOC(=O)c1c(C)oc2nc(C)nc(N3CCN(c4ccccc4F)CC3)c12	15µM	·	–	–	7.3µM	·
CCn1cc(/C=N\NC(=O)c2ccc3c(c2)c(C)c(C)n3Cc2ccccc2)c(C)n1	13µM	–	–	–	16.4µM	–
CCN(c1cccc(C)c1)c1ncnc2nc[nH]c12	–	–	–	–	–	–
CCN1CCN(Cc2ccc(NC(=O)c3ccc(C)c(NC(=O)c4cccc5[nH]ccc45)c3)cc2C(F)(F)F)CC1	11.6µM	?	16.4µM!	?	13µM	?
C/C(=C\C(=O)c1ccc(Br)cc1)NCc1ccccc1	–	–	–	?	–	–[9.24 µM]
COC(=O)N(C)C[C@H]1OCc2cnnn2CCCC(=O)N([C@@H](C)CO)C[C@H]1C	–	–	–	–	–	–
COc1cccc(C2NC(=S)NC3=C2CCc2ccccc23)c1 (configuration not stated)	?	–	–	–	–	–
COc1cccc(CNc2ncn[nH]2)c1OCc1ccc(F)cc1	–	–	–	–	–	–
O=C1NC(c2ccccc2)Nc2c1sc(=S)n2-c1ccccc1 (configuration not stated)	–	–	–	?	6.5µM	–
CCOC(=O)c1cc(-c2ccccc2)n(CCC(=O)Nc2ccc(C)cc2Cl)c1C	?	·	–	–	?	·
CCOC(=O)c1c2ccc(OCC(=O)N/N=C/c3ccc(C)cc3)cc2n2ccccc12	?	–	?	?	18µM	–
O=c1cc(-c2ccccc2)[nH]c2cc(Cl)ccc12	0.46µM	0.52µM	?	?	0.73µM	0.58µM
O=C(OC1CCc2ccccc2C1=O)c1ccccc1O (configuration not stated)	23.1µM	–	–	?	16.4µM	–
Cc1ccc(N(C(=O)CCl)C(C(=O)NC2CCCCC2)c2cccnc2)cc1C (configuration not stated)	1.8µM	1.6µM	3.7µM	3.7µM	1.6µM	1.6µM
CCCNC(=O)c1ccc(Cn2cc(C(F)(F)F)ccc2=O)cc1	–	–	–	–	–	–
O=C(C[C@H]1C/C=C\CC[C@@H](Cc2ccc(F)cc2)C(=O)O[C@H](c2ccccc2)CNC1=O)N[C@H](CO)Cc1ccccc1	18µM	–	–	–	15µM	–
CCc1cc[n+](CC(=O)c2ccc(F)cc2)cc1C(=O)O	–	·	–	–	–	·
SMILES	DT40 TDP1 CPT	HT1080NT lethal	KB-3-1 tox	KB-V1 cytotox	TDP1 cell noCPT	HT1080 IDH1KD tx
COc1cccc(C(=O)Nc2ccc(S(=O)(=O)N(Cc3ccccc3)c3ccccc3)cc2)c1	?	·	?	?	5.8µM	·
O=C(Cn1c(=O)n(Cc2ccco2)c(=O)c2cccnc21)Nc1ccccc1F	–	·	–	–	?	·
Fc1cccc(NC(=S)N2CCn3cccc3C2c2cccnc2)c1 (configuration not stated)	–	–	–	?	–	–
CC(C)[C@H](NC(=O)c1ccco1)C(=O)Nc1ccc(N2CCCCCC2)cc1	–	–	–	–	–	–
COc1ccc(-n2c(CNC(=O)c3cccc4ccccc34)nnc2SC)cc1	–	·	·	·	–	·
Cc1nc2ccc(C(=O)NCCCN3CCCC3=O)cn2c1N(C)C(=O)CCc1ccccc1	–	–	–	–	–	–
COc1ccc(CN2CC(=O)N(c3ccc(C)cc3)C2=S)cc1OC	–	–	–	–	?	–
